Laboratory results as given in PubChem BioAssay AID2177 (The Scripps Research Institute Molecular Screening Center, 2009).
About 1,200 (0.38%) of roughly 320,000 compounds were called active.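 How the source made its calls: active means inhibition above the screen-wide mean plus 3 SD, limit set per campaign (cut at about 26% in these data); inactive means the rest.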 This excerpt belongs to a sample that is enriched for actives.

target: Acyl-protein thioesterase 2 (Homo sapiens) (UniProt O95372); assay: inhibition of human lysophospholipase 2 – biochemical, fluorescence polarization, FP-Rh probe ABPP, counter-screen for PME1 inhibitor project, primary screen (AID 2177); settings: recombinant LYPLA2, FP-Rh probe fluorescence polarization; at 5.9 µM; active compounds read high;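 further: 0% = LYPLA2 with DMSO and 100% = wells lacking LYPLA2 enzyme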
Sequence (O95372 whole entry, looked up): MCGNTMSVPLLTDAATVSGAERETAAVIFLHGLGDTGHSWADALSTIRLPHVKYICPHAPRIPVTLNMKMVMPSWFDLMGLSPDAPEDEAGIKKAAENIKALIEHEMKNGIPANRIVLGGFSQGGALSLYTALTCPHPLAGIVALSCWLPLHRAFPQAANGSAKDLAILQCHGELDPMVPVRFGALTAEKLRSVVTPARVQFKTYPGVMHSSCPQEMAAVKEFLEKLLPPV

| SMILES | inhibition |
| --- | --- |
| CCN(CC)CCCNC(=O)Cn1cnc2sc(C)c(S(=O)(=O)N3CCN(c4ncccn4)CC3)c2c1=O | 4.51% (inactive) |
| COc1ccccc1C(=O)NC(CCSC)C(=O)N1CCN(C/C=C/c2ccccc2)CC1 (stereo not drawn) | 37.6% (active) |
| COc1ccc(-c2nnc(SC(C)C(=O)NC3CC3)o2)cc1 (stereo not drawn) | 1.72% (inactive) |
| COc1ccc(C2=NOC3(CC(=O)N(c4ccc(Cl)cc4)C3=O)C2)c(OC)c1 (stereo not drawn) | 7.09% (inactive) |
| O=C(CCCN1C(=O)CSc2ncccc21)N1CCN(c2cccc(C(F)(F)F)c2)CC1 | 63.4% (active) |
| O=C1C2CCCN2C(=O)N1CCCCN1CCN(c2cccc(C(F)(F)F)c2)CC1 (stereo not drawn) | 64.2% (active) |
| CCN(CC)CCNC(=O)c1sc2ncn(CC(=O)Nc3ccc(C)c(Cl)c3)c(=O)c2c1C | 32.4% (active) |
| CC(C)C1Nc2c(C(=O)O)cccc2C(Nc2ccccc2C(=O)O)C1(C)C (stereo not drawn) | 1.52% (inactive) |
| COc1ccc(-c2cc(C(=O)N3CCN(c4ccc(F)cc4)CC3)no2)cc1 | 8.33% (inactive) |
| O=C(Oc1ccc(Br)cc1)c1cccnc1 | 1.78% (inactive) |
| O=C(Nc1ccc([N+](=O)[O-])cc1)OCCc1ccccn1 | 1.34% (inactive) |
| Cn1nc(C(F)(F)F)c(C(=O)Nc2cccc(C(F)(F)F)c2)c1SCc1ccc(Cl)cc1 | -39.3% (inactive) |
| Cc1c(CC(=O)NCC(=O)NCC(=O)O)c(=O)oc2cc3oc4c(c3cc12)CCCC4 | 4.77% (inactive) |
| COc1ccccc1CNC(=O)C1CCN(S(=O)(=O)c2ccc3c(c2)CC(C)N3C(=O)C2CC2)CC1 (stereo not drawn) | 14.5% (inactive) |
| CCCCCCOc1ccc(OC(=O)c2cccnc2)cc1 | 49.8% (active) |
| O=C(CSc1nnc(-c2ccc([N+](=O)[O-])cc2)o1)Nc1ccccn1 | 0.49% (inactive) |
| CCCCCC1CCC(c2nnc(SCC(C)=O)o2)CC1 (stereo not drawn) | 34.9% (active) |
| CCCc1c(C(=O)Nc2ccc(F)cc2)cnn1-c1ccccc1 | -3.93% (inactive) |
| CCC(=C/c1sc2ccc3ccccc3c2[n+]1C)/C=C1\Sc2ccc3ccccc3c2N1C | 40.1% (active) |
| O=C(c1cc(-c2ccc(F)cc2)on1)N1CCN(c2ccc(F)cc2)CC1 | 8.86% (inactive) |
| Cc1ccc(/C=C/C(=O)OCC(=O)Nc2cccnc2Cl)cc1 | 7.22% (inactive) |
| CCC(C)CCN1CCN=C1N(C)C (stereo not drawn) | 8.55% (inactive) |

| SMILES | inhibition |
| --- | --- |
| O=C(CCCC(=O)N1CCN(c2cccc(Cl)c2)CC1)c1ccccc1 | 24.1% (inactive) |
| COC(=O)c1sc(=S)n(-c2ccc(Cl)cc2)c1C | 1.95% (inactive) |
| CCOc1ccccc1N1CCN(C(=O)COc2ccc3c(C)cc(=O)oc3c2)CC1 | -4.36% (inactive) |
| COc1ccc(CC(=O)Nc2nc(-c3ccc(F)c(F)c3)cs2)cc1OC | -13.7% (inactive) |
| COc1ccc(-c2nc(CS(=O)CC(=O)NCc3ccccc3)c(C)o2)cc1OC (stereo not drawn) | 0.93% (inactive) |
| CC(C)CNC(=O)C(=O)NCC(c1ccc2c(c1)OCO2)N1CCOCC1 (stereo not drawn) | 6.19% (inactive) |
| CC(C)OCCCNC(=O)CN1C(=O)/C(=C/c2ccccc2F)Oc2ccccc21 | -0.43% (inactive) |
| COc1ccc(-c2nc(CS(=O)CC(=O)NCc3ccccn3)c(C)o2)cc1 (stereo not drawn) | 27.8% (active) |
| COc1ccccc1C(=O)NC(CCSC)C(=O)N1CCN(C(C)=O)CC1 (stereo not drawn) | -2.46% (inactive) |
| CC1=C(C(=O)OCC2CCCCC2)C(c2ccc(F)cc2)NC(=O)N1 (stereo not drawn) | 0.63% (inactive) |
| O=C(c1ccc2c(c1)OCO2)N1CCOCC1 | 2.23% (inactive) |
| CCOC(=O)N1CCN(C(=O)Cc2ccc(-n3c(=S)[nH]c4ccccc4c3=O)cc2)CC1 | 3.58% (inactive) |
| CCN(C(=O)C1CCCN(c2nc(-c3ccc(OC)cc3)no2)C1)c1ccc(OC)cc1 (stereo not drawn) | 1.52% (inactive) |
| Cn1cc(CNC(=O)c2ccc(OC3CCN(Cc4ccccn4)CC3)cc2)cn1 | 11% (inactive) |
| CCC(NC(=O)C1CCCC1)c1ccc(C)cc1 (stereo not drawn) | 0.26% (inactive) |
| CCOC(=O)c1cc(NC(=O)SCC(=O)O)c(C)nc1C | 4.19% (inactive) |
| COc1ccc(NC(=O)CN2C(=O)COc3ccc(S(=O)(=O)N4CCOCC4)cc32)cc1 | 7% (inactive) |
| CCCn1c(NC(=O)C23CC4CC(CC(O)(C4)C2)C3)nc2ccccc21 | -2.06% (inactive) |
| COc1ccc(NC(=O)CC2SC(N3CCCCC3)=NC2=O)cc1OC (stereo not drawn) | -2.51% (inactive) |
| Cc1csc2nc(COC(=O)c3cccc(N(C)C)c3)cc(=O)n12 | 6.85% (inactive) |
| CC(=O)NC12CC3CC(C1)CC(C(=O)N1CCN(C(=O)c4ccco4)CC1)(C3)C2 | 6.61% (inactive) |
